# Test results as given in PubChem BioAssay (NCI).
# Compounds without any hit were thinned out: in the full panel of roughly 83,000, 20% have a hit.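 96-well plates, one dose, 48 hours. Percent growth reported; active if below 10.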 Unmarked numbers belong to inactive results. Calls of active or inactive are those of the source.
# What was measured:
# Experiment in all cases: NCI-60 one-dose screen, 48 h (100 = growth as untreated, 0 = no growth, -100 = all killed)
# Details in all cases: 10 µM unless noted
# HCT-15 colon = system: HCT-15 colon
# HT29 colon = system: HT29 colon
# SNB-75 CNS = system: SNB-75 CNS
# SNB-19 CNS = system: SNB-19 CNS
# U251 CNS = system: U251 CNS
# PC-3 prostate = system: PC-3 prostate
# SK-MEL-5 melanoma = system: SK-MEL-5 melanoma
# UACC-62 melanoma = system: UACC-62 melanoma
# LOX IMVI melanoma = system: LOX IMVI melanoma
# SK-MEL-28 melanoma = system: SK-MEL-28 melanoma
# SK-MEL-2 melanoma = system: SK-MEL-2 melanoma
# EKVX NSCLC = system: EKVX NSCLC
# SN12C renal = system: SN12C renal
# UO-31 renal = system: UO-31 renal
# TK-10 renal = system: TK-10 renal
# ACHN renal = system: ACHN renal
# CAKI-1 renal = system: CAKI-1 renal
# A498 renal = system: A498 renal
# CCRF-CEM leukemia = system: CCRF-CEM leukemia
# MOLT-4 leukemia = system: MOLT-4 leukemia
Compound,growth (HCT-15 colon),growth (HT29 colon),growth (SNB-75 CNS),growth (SNB-19 CNS) [%],growth (U251 CNS) [%],growth (PC-3 prostate) [%],growth (SK-MEL-5 melanoma) [%],growth (UACC-62 melanoma),growth (LOX IMVI melanoma),growth (SK-MEL-28 melanoma),growth (SK-MEL-2 melanoma) [%],growth (EKVX NSCLC) [%],growth (SN12C renal) [%],growth (UO-31 renal) [%],growth (TK-10 renal) [%],growth (ACHN renal) [%],growth (CAKI-1 renal) [%],growth (A498 renal) [%],growth (CCRF-CEM leukemia) [%],growth (MOLT-4 leukemia) [%]
C=CCOC(=O)C1=C(C)NC2=C(C(=O)CC(C)(C)C2)C1c1ccc(OC)cc1 (stereo not given),105%,102%,81.2%,92.2,103,88.3,108,81.1%,102%,104%,95,101,106,85.2,114,98.6,80.8,85.5,97.4,89.7
COc1cc(OC)c(Cl)cc1N,96.6%,107%,101%,100,104,88.7,112,97.8%,101%,109%,116,118,93.1,91.3,105,101,91.6,90.9,97.3,108
COc1ccc(-c2nn(C(=O)NCCN(C)C)cc2-c2ccncc2)cc1Cl,33.5%,15.3%,-20% (active),54.8,31.1,63.5,20.5,34.6%,25.6%,39.4%,32.7,43.4,49.6,52.6,17.1,47.8,51.1,34.2,47.9,34.3
CCOCCNc1ccc(S(=O)(=O)c2ccc(N)cc2)cc1N,109%,114%,96.7%,114,98.2,111,102,95.1%,91.1%,112%,111,86.6,110,90.8,111,106,86.7,83.2,96,107
CCCCCCCCCCCC1=NC(C)(C)CN1CC(C)O (stereo not given),6.24% (active),-48.3% (active),61.8%,96.8,33.9,51.4,34,-49.4% (active),6.88% (active),59.8%,63.4,68.8,69.8,47.6,91.7,80.2,69.8,99.8,25.5,25.4
Clc1ccc(Cl)c(N=Cc2ccc3c(c2)OCO3)c1,106%,110%,103%,107,104,107,106,103%,95.2%,116%,109,98.8,105,86.6,107,114,94.6,91.6,106,106
CC(C)[C@@H]1C=C2CC[C@H]3[C@](C)(CN)CCC[C@]3(C)[C@H]2CC1,44.5%,-34.1% (active),64.8%,104,14,69.6,69.3,86.3%,43.6%,-82.1% (active),81.7,65.6,93,68.3,90.8,80.5,78.7,66.6,71,49.4
